Holding throughout (experiment): PBM; 200 nM protein, PBS
What all share (conditions): dsDNA, one strand shown

For experiment [1], the target named is HESX1 (Homo sapiens, UniProt Q9UBX0 95-180, R165K).
For experiment [2], the target named is T1, VENTX (Homo sapiens, UniProt O95231 78-163, R121Q).
T1 sequence: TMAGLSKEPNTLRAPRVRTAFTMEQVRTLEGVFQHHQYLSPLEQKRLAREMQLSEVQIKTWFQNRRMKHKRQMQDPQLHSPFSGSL

The target of experiment [3] is T2, VENTX (Homo sapiens, UniProt O95231 78-163).
T2 sequence: T1 sequence with Q44R

Experiment [4] has as its target PRRX1 (Homo sapiens, UniProt P54821 80-166, F113S).
In experiment [5] the target is T3, VENTX (Homo sapiens, UniProt O95231 78-163, Y115F).
T3 sequence: T1 sequence with Y38F, Q44R

Experiment [6] addresses HOXB6 (Homo sapiens, UniProt P17509 132-218, K202E).
In experiment [7] the target is HESX1 (Homo sapiens, UniProt Q9UBX0 95-180).
Experiment [8] concerns the target HOXA2 (Homo sapiens, UniProt O43364 129-215, R185T).
In experiment [9] the target is HOXA2 (Homo sapiens, UniProt O43364 129-215, R185K).
Experiment [10] concerns the target HESX1 (Homo sapiens, UniProt Q9UBX0 95-180, R109Q).
Experiment [11] concerns the target HESX1 (Homo sapiens, UniProt Q9UBX0 95-180, P111T).
The target of experiment [12] is HESX1 (Homo sapiens, UniProt Q9UBX0 95-180, F115L).
In experiment [13] the target is HOXA2 (Homo sapiens, UniProt O43364 129-215, Y150S).
Experiment [14] concerns the target NKX3-2 (Homo sapiens, UniProt P78367 192-278, P234S).
Experiment [15] concerns the target PRRX1 (Homo sapiens, UniProt P54821 80-166).
Experiment [16] has as its target HOXA2 (Homo sapiens, UniProt O43364 129-215).
For experiment [17], the target named is HOXB6 (Homo sapiens, UniProt P17509 132-218).
Experiment [18] concerns the target NKX3-2 (Homo sapiens, UniProt P78367 192-278).
The target of experiment [19] is HOXB9 (Homo sapiens, UniProt P17482 171-250, T197M).
Experiment [20] concerns the target MSX2 (Homo sapiens, UniProt P35548 130-214, R199I).
Experiment [21] addresses T4, PAX4 (Homo sapiens, UniProt O43316 9-242, F177V).
T4 sequence: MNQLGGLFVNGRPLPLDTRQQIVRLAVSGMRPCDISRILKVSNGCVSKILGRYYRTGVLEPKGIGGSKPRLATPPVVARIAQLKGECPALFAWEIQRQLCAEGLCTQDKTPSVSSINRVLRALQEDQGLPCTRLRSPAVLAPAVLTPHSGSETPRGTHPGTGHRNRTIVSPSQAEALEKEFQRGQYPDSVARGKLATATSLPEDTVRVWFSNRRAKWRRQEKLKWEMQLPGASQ

The target in experiment [22] is MSX2 (Homo sapiens, UniProt P35548 130-214).
Experiment [23] has as its target PROP1 (Homo sapiens, UniProt O75360 56-141, R99H).
Experiment [24] deals with ALX3 (Homo sapiens, UniProt O95076 139-225, L168Q).
Experiment [25] concerns the target MSX2 (Homo sapiens, UniProt P35548 130-214, F161Y).
Experiment [26] has as its target ALX3 (Homo sapiens, UniProt O95076 139-225, N203S).

Changes are numbered by the printed parent chain.

HESX1 (Homo sapiens, UniProt Q9UBX0 95-180, P111T), sequence (Q9UBX0 95-180 P111T): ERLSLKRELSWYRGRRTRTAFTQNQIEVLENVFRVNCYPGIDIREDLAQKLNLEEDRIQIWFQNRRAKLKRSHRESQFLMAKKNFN
HESX1 (Homo sapiens, UniProt Q9UBX0 95-180, R109Q), sequence (Q9UBX0 95-180 R109Q): as the sequence (Q9UBX0 95-180 P111T) above, with R15Q, T17P counted along it
HESX1 (Homo sapiens, UniProt Q9UBX0 95-180, R165K), sequence (Q9UBX0 95-180 R165K): as the sequence (Q9UBX0 95-180 P111T) above, with T17P, R71K counted along it
PRRX1 (Homo sapiens, UniProt P54821 80-166, F113S), sequence (P54821 80-166 F113S): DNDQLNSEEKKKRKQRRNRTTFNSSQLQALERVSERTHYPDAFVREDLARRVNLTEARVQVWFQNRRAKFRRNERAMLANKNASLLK
HOXB6 (Homo sapiens, UniProt P17509 132-218, K202E), sequence (P17509 132-218 K202E): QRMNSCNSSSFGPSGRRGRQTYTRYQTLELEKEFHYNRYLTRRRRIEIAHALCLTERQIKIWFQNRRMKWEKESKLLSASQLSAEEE
HESX1 (Homo sapiens, UniProt Q9UBX0 95-180, F115L), sequence (Q9UBX0 95-180 F115L): as the sequence (Q9UBX0 95-180 P111T) above, with T17P, F21L counted along it
PRRX1 (Homo sapiens, UniProt P54821 80-166), sequence (P54821 80-166): as the sequence (P54821 80-166 F113S) above, with S34F counted along it
HESX1 (Homo sapiens, UniProt Q9UBX0 95-180), sequence (Q9UBX0 95-180): as the sequence (Q9UBX0 95-180 P111T) above, with T17P counted along it
MSX2 (Homo sapiens, UniProt P35548 130-214), sequence (P35548 130-214): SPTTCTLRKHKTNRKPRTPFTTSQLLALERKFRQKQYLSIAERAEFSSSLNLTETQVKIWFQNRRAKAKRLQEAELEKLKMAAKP
HOXA2 (Homo sapiens, UniProt O43364 129-215, R185K), sequence (O43364 129-215 R185K): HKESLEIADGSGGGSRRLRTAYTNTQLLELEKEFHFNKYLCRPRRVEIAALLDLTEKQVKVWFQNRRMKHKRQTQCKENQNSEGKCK
ALX3 (Homo sapiens, UniProt O95076 139-225, L168Q), sequence (O95076 139-225 L168Q): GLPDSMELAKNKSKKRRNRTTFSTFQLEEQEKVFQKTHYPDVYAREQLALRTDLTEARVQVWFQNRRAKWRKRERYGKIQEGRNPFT
NKX3-2 (Homo sapiens, UniProt P78367 192-278), sequence (P78367 192-278): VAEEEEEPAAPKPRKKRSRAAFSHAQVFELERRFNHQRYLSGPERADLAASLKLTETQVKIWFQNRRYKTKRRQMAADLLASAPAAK
HOXA2 (Homo sapiens, UniProt O43364 129-215), sequence (O43364 129-215): as the sequence (O43364 129-215 R185K) above, with K57R counted along it
HOXA2 (Homo sapiens, UniProt O43364 129-215, R185T), sequence (O43364 129-215 R185T): as the sequence (O43364 129-215 R185K) above, with K57T counted along it
NKX3-2 (Homo sapiens, UniProt P78367 192-278, P234S), sequence (P78367 192-278 P234S): as the sequence (P78367 192-278) above, with P43S counted along it
PROP1, sequence (O75360 56-141 R99H): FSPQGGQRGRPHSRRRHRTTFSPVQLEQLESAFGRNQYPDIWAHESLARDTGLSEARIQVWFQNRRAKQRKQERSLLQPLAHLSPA
HOXB6 (Homo sapiens, UniProt P17509 132-218), sequence (P17509 132-218): as the sequence (P17509 132-218 K202E) above, with E71K counted along it
ALX3 (Homo sapiens, UniProt O95076 139-225, N203S), sequence (O95076 139-225 N203S): as the sequence (O95076 139-225 L168Q) above, with Q30L, N65S counted along it
MSX2 (Homo sapiens, UniProt P35548 130-214, F161Y), sequence (P35548 130-214 F161Y): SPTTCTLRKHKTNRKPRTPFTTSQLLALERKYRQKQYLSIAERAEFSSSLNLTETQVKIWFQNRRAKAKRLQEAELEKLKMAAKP
HOXB9, sequence (P17482 171-250 T197M): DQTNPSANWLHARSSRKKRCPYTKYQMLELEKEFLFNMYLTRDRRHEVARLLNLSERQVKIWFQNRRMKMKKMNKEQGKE
HOXA2 (Homo sapiens, UniProt O43364 129-215, Y150S), sequence (O43364 129-215 Y150S): as the sequence (O43364 129-215 R185K) above, with Y22S, K57R counted along it
MSX2 (Homo sapiens, UniProt P35548 130-214, R199I), sequence (P35548 130-214 R199I): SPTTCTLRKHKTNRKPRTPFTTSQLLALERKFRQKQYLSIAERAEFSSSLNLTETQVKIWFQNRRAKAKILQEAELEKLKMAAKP

On to CCGCCCCC, for which the binding signal in experiment [1] is 6.46 upbm affinity estimate (log intensity, higher = more binding, comparable within an allelic series); in experiment [2], 8.05 upbm affinity estimate (log intensity, higher = more binding, comparable within an allelic series); in [3], 7.95 upbm affinity estimate (log intensity, higher = more binding, comparable within an allelic series); in experiment [4] it was 9.06 upbm affinity estimate (log intensity, higher = more binding, comparable within an allelic series); in [5], 7.95 upbm affinity estimate (log intensity, higher = more binding, comparable within an allelic series); in experiment [6], 8.84 upbm affinity estimate (log intensity, higher = more binding, comparable within an allelic series). In addition, the binding signal in experiment [7] is 6.33 upbm affinity estimate (log intensity, higher = more binding, comparable within an allelic series); in experiment [8], 6.99 upbm affinity estimate (log intensity, higher = more binding, comparable within an allelic series); in experiment [9] it was 9.92 upbm affinity estimate (log intensity, higher = more binding, comparable within an allelic series); in experiment [10], 6.51 upbm affinity estimate (log intensity, higher = more binding, comparable within an allelic series); in [11], 6.43 upbm affinity estimate (log intensity, higher = more binding, comparable within an allelic series); in [12] it was 6.41 upbm affinity estimate (log intensity, higher = more binding, comparable within an allelic series). Besides, the binding signal in [13] is 10.2 upbm affinity estimate (log intensity, higher = more binding, comparable within an allelic series); in experiment [14], 10.4 upbm affinity estimate (log intensity, higher = more binding, comparable within an allelic series); in experiment [15], 8.75 upbm affinity estimate (log intensity, higher = more binding, comparable within an allelic series); in experiment [16], 6.94 upbm affinity estimate (log intensity, higher = more binding, comparable within an allelic series); in [17], 8.81 upbm affinity estimate (log intensity, higher = more binding, comparable within an allelic series); in experiment [18] it was 10.4 upbm affinity estimate (log intensity, higher = more binding, comparable within an allelic series).

ACAATTAT: the binding signal in experiment [1] was 11.8 upbm affinity estimate (log intensity, higher = more binding, comparable within an allelic series); in [19], 9.96 upbm affinity estimate (log intensity, higher = more binding, comparable within an allelic series); in experiment [4], 11.2 upbm affinity estimate (log intensity, higher = more binding, comparable within an allelic series); in experiment [6], 9.99 upbm affinity estimate (log intensity, higher = more binding, comparable within an allelic series); in [7], 12.1 upbm affinity estimate (log intensity, higher = more binding, comparable within an allelic series); in experiment [20] it was 12.6 upbm affinity estimate (log intensity, higher = more binding, comparable within an allelic series). Further, the binding signal in experiment [21] is 10.6 upbm affinity estimate (log intensity, higher = more binding, comparable within an allelic series); in experiment [22], 13.8 upbm affinity estimate (log intensity, higher = more binding, comparable within an allelic series); in [10] it was 8.44 upbm affinity estimate (log intensity, higher = more binding, comparable within an allelic series); in [23] it was 10.8 upbm affinity estimate (log intensity, higher = more binding, comparable within an allelic series); in experiment [24], 10.2 upbm affinity estimate (log intensity, higher = more binding, comparable within an allelic series); in experiment [11] it was 10.3 upbm affinity estimate (log intensity, higher = more binding, comparable within an allelic series). Also, the binding signal in experiment [25] is 13.4 upbm affinity estimate (log intensity, higher = more binding, comparable within an allelic series); in experiment [12], 7.61 upbm affinity estimate (log intensity, higher = more binding, comparable within an allelic series); in experiment [26], 8.71 upbm affinity estimate (log intensity, higher = more binding, comparable within an allelic series); in experiment [15] it was 13.2 upbm affinity estimate (log intensity, higher = more binding, comparable within an allelic series).

(Values after paper PMC11006913.)
